The values below come from PubChem BioAssay (NCI).

This is part of a sample that, as a whole, favours compounds with a hit. Of some 83,000 tested, about 20% had one in any assay.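 Testing used 96-well plates and a 48-hour single-concentration exposure. Example: -40 means 40% of the starting cells died.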 Values without a mark were called inactive. The source made the active and inactive calls. The calls were made as follows: active = growth percent below 10; inactive = the rest.

In the experiment the test system is HL-60(TB) leukemia. Description: NCI-60 one-dose screen, 48 h (100 = growth as untreated, 0 = no growth, -100 = all killed). As to conditions: 10 µM unless noted.
In the case of `COC1C(O)CC(OC2CC(OC3CC(O[C@@H]4C(=O)c5c(cc6cc(OC7CC(OC8CC(O)C(O)C(C)O8)C(O)C(C)O7)c(C)c(O)c6c5O)CC4[C@H](OC)C(=O)C(C)=O)OC(C)C3O)OC(C)C2O)OC1C` (some centres not stated), the growth was -18.6% (active).
`CC(C)(C)c1ccc(NS(=O)(=O)c2ccc3nc(NC(=O)c4cnccn4)[nH]c3c2)cc1`: the growth is -21.9% (active).
With `Cc1ccc2c(c1)CC(O)CC1C(=O)N(CCO)CC(=O)N21` (configuration not stated), the growth is 96.9%.
As to `CC(C)(C)CC(C)(C)Nc1c(-c2c(O)c3ccccc3oc2=O)nc2sccn12`, the growth was 99.7%.
For `O=S(=O)(/N=c1/n(-c2ccccc2)nc2n1CCN2C1=NCCN1)c1ccc(-c2ccccc2)cc1`, the growth is 136%.
For `CN1CCC(=C(c2ccccc2)c2ccccc2)C(c2ccccc2)C1` (configuration not stated), the growth was 88%.
Take `CCOC(=O)c1ccc2c(c1)ncn2-c1ccc(NC(=O)Nc2cccc(C)c2)cc1`: the growth was 78.3%.
As for `CCN1CCN(c2nc(NCCCNc3ccnc4cc(Cl)ccc34)c3ccccc3n2)CC1`, the growth was -51.4% (active).
Turning to `O=C1Nc2ccc(Cl)cc2[C@@](C#CC2CC2)(C(F)(F)F)O1`, the growth was 96.5%.
For `COc1ccc(/C=C2/CN(C(=O)c3ccc(C)cc3)C/C(=C\c3ccc(OC)cc3)C2=O)cc1`, the growth is 80%.
As for `Cc1cc(C)nc(SC2=C(Nc3ccc(C)c(Cl)c3)C(=O)N(Cc3ccccc3)C2=O)n1`, the growth is 26.1% [30 µM].
Under `C=C(CNCCO)[C@@H]1CC[C@]2(CO)CC[C@]3(C)[C@H](CC[C@@H]4[C@@]5(C)CCC(N)C(C)(C)[C@@H]5CC[C@]43C)[C@@H]12` (some centres not stated) stands 32.4%.
